Inconclusive results are not listed. Active and inactive are the calls of the source. The call rests on the fitted dose curve; in most records, active means well fitted curve in the direction sought with a large enough effect; inconclusive means small, poorly fitted or top-dose-only effect, or another doubt; inactive means no such curve, though single readings can be large; an effect the other way counts as inactive or inconclusive.
How the values were obtained:
[1] = qHTS of pediatric cancer cell lines to identify multiple opportunities for drug repurposing: Primary screen for TC32 cells (AID 1347089); further: on the % scale 0 is the no-effect control and ±100 the full control effect; nearly all actives have a fitted effect of over 60% in size
Outline: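 Measured quantity: luminescence from CellTiter-Glo, reflecting metabolically active TC32 cells following 48 h of compound. Curves came straight from multi-point titrations, with 8 or 11 points in primary and 11 in confirmatory screening.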

[2] = qHTS of pediatric cancer cell lines to identify multiple opportunities for drug repurposing: Primary screen for DAOY cells (AID 1347090);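 further: series mostly up to about 46 µM; plate controls were DMSO for no effect and bortezomib for full effect; nearly all actives have a fitted effect of over 55% in size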
Outline: (§1)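 Eight- or eleven-point concentration series, 48 h treatment at 37 degrees C in growth media; readout CellTiter-Glo luminescence. Potency and efficacy were taken from the concentration-response curves.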

[3] = qHTS of pediatric cancer cell lines to identify multiple opportunities for drug repurposing: Primary screen for SJ-GBM2 cells (AID 1347091);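 further: plate controls were DMSO neutral control for no effect and bortezomib for full effect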
Outline: as §1

[4] = qHTS of pediatric cancer cell lines to identify multiple opportunities for drug repurposing: Primary screen for A673 cells (AID 1347092); further: on the % scale 0 is the no-effect control and ±100 the full control effect; nearly all actives have a fitted effect of over 45% in size
Outline: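 Cells are plated, rested 5 h, dosed by pintool, incubated 48 h, then lysed with CellTiter-Glo and read by luminescence. DMSO is the neutral control; bortezomib at 2.3 uM final is the positive control.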

[5] = qHTS of pediatric cancer cell lines to identify multiple opportunities for drug repurposing: Primary screen for SK-N-MC cells (AID 1347093);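 further: series mostly up to about 46 µM; plate controls were DMSO neutral control for no effect and bortezomib for full effect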
Outline: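 Metabolically active cells were quantified by ATP-dependent luminescence (CellTiter-Glo, 15 min at room temperature) following 48 h treatment. Cells had been plated at 500-1,000 per well and settled for 5 h beforehand.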

[6] = qHTS of pediatric cancer cell lines to identify multiple opportunities for drug repurposing: Primary screen for BT-37 cells (AID 1347094);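 further: series mostly up to about 57 µM; plate controls were DMSO for no effect and bortezomib for full effect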
Outline: (§2)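 ATP-based luminescence (CellTiter-Glo) quantifies viability after a 48-hour exposure. Compounds are dosed across 8 or 11 final concentrations; DMSO and 2.3 µM bortezomib serve as controls.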

[7] = qHTS of pediatric cancer cell lines to identify multiple opportunities for drug repurposing: Primary screen for NB-EBc1 cells (AID 1347095);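 further: plate controls were DMSO neutral control for no effect and bortezomib for full effect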
Outline: as §2

[8] = qHTS of pediatric cancer cell lines to identify multiple opportunities for drug repurposing: Primary screen for U-2 OS cells (AID 1347096);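 further: plate controls were DMSO wells for no effect and bortezomib positive control wells for full effect; nearly all actives have a fitted effect of over 50% in size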
Outline: (§3)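 Cells (500-1,000/well) in growth media were settled 5 h at 37 degrees C, then given compounds for 48 h. Viability was read as CellTiter-Glo luminescence. Primary runs used MIPE at 11 points (0.78 nM-46 µM) and NPC at 8 points (0.59 nM-46 µM); follow-ups used 11 points.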

[9] = qHTS of pediatric cancer cell lines to identify multiple opportunities for drug repurposing: Primary screen for Saos-2 cells (AID 1347097); further: on the % scale 0 is the no-effect control and ±100 the full control effect; nearly all actives have a fitted effect of over 40% in size
Outline: as §2

[10] = qHTS of pediatric cancer cell lines to identify multiple opportunities for drug repurposing: Primary screen for SK-N-SH cells (AID 1347098);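 further: DMSO served as neutral control and bortezomib at 2.3 µM as positive control; on the % scale 0 is the no-effect control and ±100 the full control effect; nearly all actives have a fitted effect of over 65% in size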
Outline: (§4)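 Cells (500-1,000/well) rested 5 h, then received compounds for 48 h; metabolically active cells were measured by CellTiter-Glo luminescence. Final concentrations spanned up to 46 µM (MIPE, 11-point) or 0.59 nM-46 µM (NPC, 8-point) in primary screens, 11-point in follow-ups.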

[11] = qHTS of pediatric cancer cell lines to identify multiple opportunities for drug repurposing: Primary screen for NB1643 cells (AID 1347099);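 further: plate controls were DMSO neutral control for no effect and bortezomib positive control for full effect; nearly all actives have a fitted effect of over 50% in size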
Outline: as §2

[12] = qHTS of pediatric cancer cell lines to identify multiple opportunities for drug repurposing: Primary screen for LAN-5 cells (AID 1347100);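 further: plate controls were DMSO neutral control for no effect and bortezomib positive control for full effect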
Outline: as §3

[13] = qHTS of pediatric cancer cell lines to identify multiple opportunities for drug repurposing: Primary screen for BT-12 cells (AID 1347101);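 further: plate controls were DMSO for no effect and bortezomib positive control for full effect; nearly all actives have a fitted effect of over 25% in size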
Outline: as §4

[14] = qHTS of pediatric cancer cell lines to identify multiple opportunities for drug repurposing: Primary screen for Rh18 cells (AID 1347102); further: on the % scale 0 is the no-effect control and ±100 the full control effect; nearly all actives have a fitted effect of over 65% in size
Outline: as §3

[15] = qHTS of pediatric cancer cell lines to identify multiple opportunities for drug repurposing: Primary screen for OHS-50 cells (AID 1347103);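 further: plate controls were DMSO neutral control for no effect and bortezomib positive control for full effect; nearly all actives have a fitted effect of over 40% in size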
Outline: as §4

[16] = qHTS of pediatric cancer cell lines to identify multiple opportunities for drug repurposing: Primary screen for RD cells (AID 1347104);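 further: plate controls were DMSO for no effect and bortezomib for full effect; nearly all actives have a fitted effect of over 55% in size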
Outline: as §2

[17] = qHTS of pediatric cancer cell lines to identify multiple opportunities for drug repurposing: Primary screen for MG 63 (6-TG R) cells (AID 1347105); further: on the % scale 0 is the no-effect control and ±100 the full control effect; nearly all actives have a fitted effect of over 50% in size
Outline: as §2

[18] = qHTS of pediatric cancer cell lines to identify multiple opportunities for drug repurposing: Primary screen for control Hh wild type fibroblast cells (AID 1347106);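 further: series mostly up to about 46 µM; on the % scale 0 is the no-effect control and ±100 the full control effect; a drop in luminescence marks cytotoxicity and a rise apparent proliferation; nearly all actives have a fitted effect of over 55% in size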
Outline: as §3

[19] = target: Tyrosine-protein phosphatase non-receptor type substrate 1 (Homo sapiens) + Leukocyte surface antigen CD47 (Homo sapiens) (UniProt P78324+Q08722); assay: CD47-SIRPalpha protein protein interaction - Alpha assay qHTS validation (AID 1347059);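 further: bead proximity luminescence from CD47 binding SIRPalpha after compound preincubation with SIRPalpha; on the % scale 0 is the no-effect control and ±100 the full control effect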
Outline: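 In PBS (pH 7.4) with 0.05% IGEPAL CA-630, compound is preincubated with biotin-Avi-SIRPalpha ectodomain before His-CD47 ectodomain and affinity beads are added. Light-protected room-temperature incubations; AlphaScreen readout.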

[20] = target: Parathyroid hormone/parathyroid hormone-related peptide receptor (Homo sapiens) (UniProt Q03431); assay: qHTS for PTHR1 Agonists: Optimization Screen against the NCGC LOPAC library (AID 1347079);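 further: GloSensor cAMP luminescence in HEK-293 GP2 cells expressing human PTHR1 with IBMX; 0% is about no effect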
Outline: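 HEK-293 GP2 cells, PTHR1 + GloSensor cAMP; 3000 cells/well, o/n. Luciferin + IBMX 0.5mM each (stock), 1 hr 37C. Cpd titration, 1 hr 37C. Lum after 15 min RT. Ctrl M-PTH(1-15) top 10uM.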

Sequence of Tyrosine-protein phosphatase non-receptor type substrate 1 (Homo sapiens) + Leukocyte surface antigen CD47 (Homo sapiens) (P78324 whole entry, looked up, the tested form may be a part): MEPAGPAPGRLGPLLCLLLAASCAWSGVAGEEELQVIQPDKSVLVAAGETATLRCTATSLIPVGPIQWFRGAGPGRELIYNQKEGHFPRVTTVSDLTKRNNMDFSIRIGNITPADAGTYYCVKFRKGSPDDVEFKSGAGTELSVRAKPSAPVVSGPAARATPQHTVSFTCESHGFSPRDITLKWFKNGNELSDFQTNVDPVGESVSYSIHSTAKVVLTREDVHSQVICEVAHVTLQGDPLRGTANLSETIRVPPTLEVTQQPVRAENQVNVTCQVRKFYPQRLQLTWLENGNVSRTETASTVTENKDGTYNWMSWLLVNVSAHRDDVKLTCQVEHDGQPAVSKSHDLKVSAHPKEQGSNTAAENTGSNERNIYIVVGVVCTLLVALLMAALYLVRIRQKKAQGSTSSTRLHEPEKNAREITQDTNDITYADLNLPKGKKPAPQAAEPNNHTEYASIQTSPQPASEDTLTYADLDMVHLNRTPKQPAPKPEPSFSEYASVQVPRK
Sequence of Tyrosine-protein phosphatase non-receptor type substrate 1 (Homo sapiens) + Leukocyte surface antigen CD47 (Homo sapiens) (Q08722 whole entry, looked up, the tested form may be a part): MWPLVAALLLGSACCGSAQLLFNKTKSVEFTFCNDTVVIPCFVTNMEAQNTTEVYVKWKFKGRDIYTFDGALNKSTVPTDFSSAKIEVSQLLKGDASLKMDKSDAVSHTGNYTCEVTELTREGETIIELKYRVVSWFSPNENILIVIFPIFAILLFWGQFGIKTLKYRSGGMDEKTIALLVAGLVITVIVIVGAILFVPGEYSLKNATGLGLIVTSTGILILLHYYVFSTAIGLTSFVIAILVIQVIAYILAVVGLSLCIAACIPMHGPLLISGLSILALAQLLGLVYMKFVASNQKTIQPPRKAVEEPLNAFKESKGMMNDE
Sequence of Parathyroid hormone/parathyroid hormone-related peptide receptor (Homo sapiens) (Q03431 whole entry, looked up): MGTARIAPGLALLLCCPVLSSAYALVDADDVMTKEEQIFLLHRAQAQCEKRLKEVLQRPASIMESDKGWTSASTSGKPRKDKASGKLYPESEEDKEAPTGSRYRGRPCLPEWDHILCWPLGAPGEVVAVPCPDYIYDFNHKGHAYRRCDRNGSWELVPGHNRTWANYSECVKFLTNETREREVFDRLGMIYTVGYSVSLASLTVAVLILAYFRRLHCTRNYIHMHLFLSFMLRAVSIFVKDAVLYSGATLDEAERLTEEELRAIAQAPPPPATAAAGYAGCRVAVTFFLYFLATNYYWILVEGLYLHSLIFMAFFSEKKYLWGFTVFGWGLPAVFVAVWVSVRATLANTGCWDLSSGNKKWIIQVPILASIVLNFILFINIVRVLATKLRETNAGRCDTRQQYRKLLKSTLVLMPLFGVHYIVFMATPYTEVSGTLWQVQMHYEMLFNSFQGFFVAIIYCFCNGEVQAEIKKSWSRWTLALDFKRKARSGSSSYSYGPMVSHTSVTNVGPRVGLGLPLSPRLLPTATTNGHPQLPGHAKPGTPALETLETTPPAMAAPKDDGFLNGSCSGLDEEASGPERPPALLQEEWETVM

Cc1cccn2c(=O)c(-c3nnn[nH]3)cnc12
inactive: Potency [1] | Potency [2] | Potency [3] | Potency [4] | Potency [5] | Potency [6] | Potency [7] | Potency [8] | Potency [9] | Potency [10] | Potency [11] | Potency [12] | Potency [13] | Potency [14] | Potency [15] | Potency [16] | Potency [17] | Potency [18]

C1CCc2nnnn2CC1
inactive: Potency [19]

CC[C@@H](CO)NCCN[C@@H](CC)CO
inactive: Potency [1] | Potency [2] | Potency [3] | Potency [4] | Potency [5] | Potency [6] | Potency [7] | Potency [8] | Potency [9] | Potency [10] | Potency [11] | Potency [12] | Potency [13] | Potency [14] | Potency [15] | Potency [16] | Potency [17] | Potency [18]

CC(=O)O[C@H]1C[C@@H]2CC[C@@H]3[C@H](CC[C@@]4(C)[C@H]3C[C@H]([N+]3(C)CCCCC3)[C@@H]4OC(C)=O)[C@@]2(C)C[C@@H]1[N+]1(C)CCCCC1
inactive: Potency [19] | outcome [20]

CC(CCc1ccccc1)NCC(O)c1ccc(O)c(C(N)=O)c1 (configuration not stated)
inactive: Potency [19] | outcome [20]

c1ccc(CNCCNCc2ccccc2)cc1
inactive: Potency [1] | Potency [2] | Potency [3] | Potency [4] | Potency [5] | Potency [6] | Potency [7] | Potency [8] | Potency [9] | Potency [10] | Potency [11] | Potency [12] | Potency [13] | Potency [14] | Potency [15] | Potency [16] | Potency [17] | Potency [18]

COC(=O)[C@@H]1CC2=CC(=O)CC[C@]2(C)[C@@]23O[C@@H]2C[C@@]2(C)[C@@H](CC[C@@]24CCC(=O)O4)[C@H]13
inactive: Potency [1] | Potency [2] | Potency [3] | Potency [4] | Potency [5] | Potency [6] | Potency [7] | Potency [8] | Potency [9] | Potency [10] | Potency [11] | Potency [12] | Potency [13] | Potency [14] | Potency [15] | Potency [16] | Potency [17] | Potency [18]

COc1cc(C(=S)N2CCOCC2)cc(OC)c1OC
inactive: Potency [1] | Potency [2] | Potency [3] | Potency [4] | Potency [5] | Potency [6] | Potency [7] | Potency [8] | Potency [9] | Potency [10] | Potency [11] | Potency [12] | Potency [13] | Potency [14] | Potency [15] | Potency [16] | Potency [17] | Potency [18]

N[C@@H](CCC(=O)N[C@@H](CS)C(=O)NCC(=O)O)C(=O)O
inactive: Potency [1] | Potency [2] | Potency [3] | Potency [4] | Potency [5] | Potency [6] | Potency [7] | Potency [8] | Potency [9] | Potency [10] | Potency [11] | Potency [12] | Potency [13] | Potency [14] | Potency [15] | Potency [16] | Potency [17] | Potency [18]

CN=C(NC#N)Nc1ccc(C2=NNC(=O)CC2C)cc1 (configuration not stated)
inactive: Potency [1] | Potency [2] | Potency [3] | Potency [4] | Potency [5] | Potency [6] | Potency [7] | Potency [8] | Potency [9] | Potency [10] | Potency [11] | Potency [12] | Potency [14] | Potency [15] | Potency [16] | Potency [17] | Potency [18]

Nc1ccc(/C=C/c2ccc(N)cc2S(=O)(=O)O)c(S(=O)(=O)O)c1
inactive: activity change, negative = cytotoxic [1] 14.3% [at 0.594 µM] | activity change, negative = cytotoxic [2] 10% [at 0.597 µM] | activity change, negative = cytotoxic [3] 4.37% [at 0.597 µM] | activity change, negative = cytotoxic [4] 1.22% [at 0.597 µM] | activity change, negative = cytotoxic [5] -3.26% [at 0.597 µM] | activity change, negative = cytotoxic [6] 22.8% [at 0.745 µM] | activity change, negative = cytotoxic [7] 25.1% [at 0.597 µM] | activity change, negative = cytotoxic [8] 17% [at 0.597 µM] | activity change, negative = cytotoxic [9] 2.49% [at 0.597 µM] | activity change, negative = cytotoxic [10] 12.2% [at 0.741 µM] | activity change, negative = cytotoxic [11] 24.7% [at 0.597 µM] | activity change, negative = cytotoxic [12] 21.1% [at 0.597 µM] | activity change, negative = cytotoxic [14] 24% [at 0.597 µM] | activity change, negative = cytotoxic [15] 19.6% [at 0.73 µM] | activity change, negative = cytotoxic [16] 13.1% [at 0.597 µM] | activity change, negative = cytotoxic [17] 9.42% [at 0.597 µM] | activity change, negative = cytotoxic [18] -3.6% [at 0.597 µM]

NCCc1ccn[nH]1
inactive: Potency [1] | Potency [2] | Potency [3] | Potency [4] | Potency [5] | Potency [6] | Potency [7] | Potency [8] | Potency [9] | Potency [10] | Potency [11] | Potency [12] | Potency [13] | Potency [14] | Potency [15] | Potency [16] | Potency [17] | Potency [18]

CO/N=C1\CN(c2nc3c(cc2F)c(=O)c(C(=O)O)cn3C2CC2)CC1CN (configuration not stated)
inactive: Potency [1] | Potency [2] | Potency [3] | Potency [4] | Potency [5] | Potency [6] | Potency [7] | Potency [8] | Potency [9] | Potency [10] | Potency [11] | Potency [12] | Potency [14] | Potency [15] | Potency [16] | Potency [17] | Potency [18]

O=C1c2ccccc2C(=O)C1c1ccccc1
inactive: Potency [1] | Potency [2] | Potency [3] | Potency [4] | Potency [5] | Potency [6] | Potency [7] | Potency [8] | Potency [9] | Potency [10] | Potency [11] | Potency [12] | Potency [13] | Potency [14] | Potency [15] | Potency [16] | Potency [17] | Potency [18]

CC1(C)O[C@@H]2[C@@H](CO[C@@]3(COS(N)(=O)=O)OC(C)(C)O[C@@H]23)O1
inactive: Potency [1] | Potency [2] | Potency [3] | Potency [4] | Potency [5] | Potency [6] | Potency [7] | Potency [8] | Potency [9] | Potency [10] | Potency [11] | Potency [12] | Potency [14] | Potency [15] | Potency [16] | Potency [17] | Potency [18]

Reference: PubChem BioAssay (NCATS)
